# Source: PubChem (National Center for Advancing Translational Sciences (NCATS))
# Pf growth 96h – inhibits malaria parasite growth, 96 h; actives 6.9% (n = 320,000); AID 504834; P. falciparum luciferase reporter growth, 96 h; Potency, µM (top dose mostly 28.7 µM), most hits filed as inhibitors
#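 Two-generation exposure (96 h) targets delayed-death phenotype. Reporter parasites carrying integrated firefly luciferase, in red cells at 2% hematocrit and 0.05% parasitemia final, kept at 37 C, 5% CO2; luminescence loss indicates inhibition.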
# HCV inh – inhibitors of hepatitis C virus infection | Huh7.5.1 HCVcc-Cre infection, luciferase reporter, 44 h | Potency, µM (titrated, usually from 41.8 µM), hits mostly inhibitors | AID 651820 | actives 3.4% (n = 340,000)
#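 Seed cells (1,000/well) for 4 h; treat with compound and infect with HCVcc-Cre, moi about 0.5. Incubate 44 h, then detect luciferase activity.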
# SARS PLpro yeast – SARS-CoV PLP inhibition in yeast. S. cerevisiae expressing SARS-CoV PLpro, growth rescue. Potency, µM (series often up to 32.9 µM), hits mostly activators. actives 0.19% (n = 330,000). AID 485353; calls by dose curve; note: nearly all actives have a fitted effect of over 55% in size
# AMA1-RON2 inh – disrupts binding of P. falciparum AMA1 to RON2; AlphaScreen AMA1-biotinylated RON2 peptide binding; Potency, µM (series often up to 58.2 µM), most hits filed as inhibitors; actives 0.2% (n = 360,000); AID 720542; note: nearly all actives have a fitted effect of over 45% in size
#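 AMA1 (3D7) with his tag at 25 nM final met compounds first, then biotinylated RON2 peptide at 25 nM; detection used donor plus acceptor beads, 10 µg/mL apiece, read by AlphaScreen after 30 min at room temperature.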
# Pf growth 48h – P. falciparum growth inhibition at 48 hours (one generation); P. falciparum luciferase growth in erythrocytes, 48 h; Potency, µM (top dose mostly 28.7 µM), most hits filed as inhibitors; AID 504832; actives 5.9% (n = 310,000)
#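 Firefly luciferase activity from engineered P. falciparum reports growth; inhibitors lower the luminescent signal. Cultures contained 2% hematocrit erythrocytes at 0.1% final parasitemia.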
# NS1 function inh – inhibitors of influenza NS1 protein function; Potency, µM (series often up to 46.1 µM); actives 0.4% (n = 270,000); calls by dose curve; note: actives are rising curves; nearly all actives have a fitted effect of over 50% in size
#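 OD600 was taken as the measure of yeast growth restored by compound in an NS1-expressing S. cerevisiae strain. Cells had been washed out of glucose medium and diluted 1:100 into galactose -URA medium, pH 6.0.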
# Hits are given with their value; - = inactive; ? = inconclusive; . = no result shown; ! = repeats disagree; [ ] = another dose, or the depositor's remark. Only some compounds are listed: those with a hit (about 12% of all), similar ones and a draw of the others. Unless noted, calls come from the whole dose curve; as a rule, active = well fitted curve in the direction sought with a large enough effect; inconclusive = small, poorly fitted or top-dose-only effect, or another doubt; inactive = no such curve, though single readings can be large; an effect the other way counts as inactive or inconclusive.
SMILES,Pf growth 96h,HCV inh,SARS PLpro yeast,AMA1-RON2 inh,Pf growth 48h,NS1 function inh
O=C(COCc1cc(-c2ccc3c(c2)OCO3)on1)N1CCN(c2ccccc2)CC1,10µM,-,-,-,-,-
CCCCNc1nnc(SCC(=O)c2c[nH]c3ccccc23)s1,8.28µM,-,-,-[11.6 µM],10.4µM,-
CCN1CCN(S(=O)(=O)c2ccc(Cl)c(C(=O)N(C)C(c3ccccc3)c3ccccc3)c2)CC1,13µM,?,-,-,9.3µM,.
O=C(C=Cc1ccccc1Cl)c1ccccc1,.,-,.,-,.,.
Nc1ccc2nc(-c3cccc(-c4nc5ccc(N)cc5[nH]4)c3)[nH]c2c1,-,-,-,?,1.9µM,?
CCSc1nc2sc3c(c2c(=O)n1-c1ccccc1)CCN(C)C3,-,?,-,-,3.3µM,-
O=C(COc1cccc(Cl)c1)NCC(c1cccs1)N1CCOCC1 (stereo not drawn),?,-,-,-,?,.
Oc1cc(Cc2ccccc2)cnc1CN1CCCCC1,-,-,-,-,0.93µM,-
COc1ccc(C(=O)Nc2ccc(NC(=O)c3ccccn3)cn2)cc1,-,-,-,-,-,-
CC(C)Oc1ccccc1C1NC(=O)CCC1[N+](=O)[O-] (stereo not drawn),-,-,-,-,-,-
O=C(Nc1ccc(Br)cc1)c1nn(C23CC4CC(CC(C4)C2)C3)cc1Br,0.185µM,-,-,-,?,-
COc1cccc(CN2CCNC(=O)C2CC(=O)NCCCC2CCCC2)c1OC (stereo not drawn),-,.,-,-,-,-
CC(C(=O)N1c2ccccc2Sc2ccccc21)n1nnc(-c2cccs2)n1 (stereo not drawn),.,-,-,-,?,?
Cc1ccc(NC(=S)Nc2cccc3cnccc23)cc1,?,-,-,-,?,-
N/C(=N\c1nc(CSc2ccc(Cl)cc2)cc(=O)[nH]1)Nc1ccccc1C(F)(F)F,?,-,-,-,13µM,-
COc1ccc(N2CCN(C(=O)Cc3ccc(Cl)cc3)CC2)cc1,-,-,-,18µM,-,-
Cc1cc(Nc2ccc(F)cc2)n2nc(C)nc2n1,?,-,-,-,.,-
O=C(c1cc2cc(Cl)ccc2[nH]1)N1CCCCC1,-,-,-,-,-,-
Cc1ccc(N(C(=O)Cn2nnc(-c3ccc(F)cc3)n2)C(CC(C)C)C(=O)NCC2CCCO2)cc1 (stereo not drawn),?,-,-,-,13.1µM,-
CC(C)CN1C(=O)c2ccc(C(=O)Nc3c[nH]c(=O)[nH]c3=O)cc2C1=O,?,-,-,-,-,.
COc1ccc(Nc2nc(N3CCCC3)c3ccccc3n2)cc1,-,10µM,-,?,3.3µM,-
Cn1cnnc1SCC(=O)c1c[nH]c2ccccc12,.,-,-,-,-,-
O=C(NC1CCCCC1)C(c1ccncc1)N(Cc1ccc2c(c1)OCO2)C(=O)c1cnsn1 (stereo not drawn),-,-,-,-,?,-[9.22 µM]
COc1ccccc1/C=N/NC(=O)C(=O)Nc1ccccc1OC(F)(F)C(F)F,-,-,-,-,-,-
CCn1c(SCC(=O)Nc2ccc(F)cc2)nnc1-c1cnccn1,?,-,-,-,-,-
SMILES,Pf growth 96h,HCV inh,SARS PLpro yeast,AMA1-RON2 inh,Pf growth 48h,NS1 function inh
Cc1nn(-c2ccccc2)c(C)c1C(=O)N1CCN(S(=O)(=O)c2ccccc2)CC1,?,-,-,-,?,.
Cc1cc(C)c2cc(C#N)c(NCCNC(=O)c3ccncc3)nc2c1,.,.,.,-,.,.
N#CC(C#N)=c1ccc2c(c1)NC1(CCCCC1)N=2,?,?,-,22µM,?,-
O=C(Oc1c(CN2CCOCC2)cc(Cl)c2cccnc12)c1cccs1,0.738µM,?,?,-,2.62µM,.
COc1cc(/C=N\NC(=O)c2ccc(-c3ccccc3)cc2)cc(OC)c1O,-,?,-,-,9.28µM,-
CCOC(=O)c1c(NC(=O)COC(=O)CCOc2cc(C)ccc2C)sc(C(=O)N(C)C)c1C,.,-,.,-[11.6 µM],.,.
CC1=C(C(=O)OC2CCCC(C)C2)C(c2ccccc2)NC(=O)N1 (stereo not drawn),-,-,-,-,-,?
Cc1ccc(C(=O)c2c(C)oc3c2C(=O)C(=O)c2ccccc2-3)cc1,?,7.1µM,-,-,?,-
O=C(c1cc2c(s1)-c1ccccc1S(=O)(=O)C2)N1CCN(Cc2ccccc2)CC1,-,10µM,-,-,.,-
CC1CCN(CCCNC(=O)c2cc3c(Cl)nc4ccccc4c3s2)CC1,-,13µM,-,-,?,.
